SMILES strings stand for the structures. The panel holds about 83,000 compounds, 20% with a hit somewhere; the sample as a whole holds those more often.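 Cells were grown in 96-well plates and exposed to the test compound at a single concentration for 48 hours; results are reported as percent growth, with values below 10 considered active.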 Values without a mark were called inactive. Calls of active or inactive are those of the source.

Test systems include SR leukemia; RPMI-8226 leukemia; OVCAR-8 ovarian; OVCAR-5 ovarian; SK-OV-3 ovarian; IGROV1 ovarian; OVCAR-3 ovarian; HS 578T breast; NCI/ADR-RES ovarian; T-47D breast; MDA-MB-435 melanoma; SW-620 colon; MCF7 breast; HCT-116 colon; HCC-2998 colon; KM12 colon; BT-549 breast.
Holding throughout (assay): NCI-60 one-dose screen, 48 h (100 = growth as untreated, 0 = no growth, -100 = all killed)
Common to all, as to settings: 10 µM unless noted

For the compound `CCN(CC)CCC(CNc1ccnc2cc(Cl)ccc12)c1ccc(Cl)cc1` (stereo not given), the growth was -13.2% (active) in the test on SR leukemia; -0.553% (active) in the test with RPMI-8226 leukemia; 1.27% (active) with OVCAR-8 ovarian; 22% with OVCAR-5 ovarian; -12.9% (active) in the test with SK-OV-3 ovarian; 33.5% in the test with IGROV1 ovarian. For the same compound, the growth in the test with OVCAR-3 ovarian was 25%; with HS 578T breast, -66.8% (active); with NCI/ADR-RES ovarian, 23.4%; in the test on T-47D breast, -76% (active); in the test on MDA-MB-435 melanoma it was -72.2% (active); in the test on SW-620 colon, -67.8% (active). The growth in the test on MCF7 breast was -70.7% (active); in the test on HCT-116 colon it was -26.9% (active); with HCC-2998 colon, -64.8% (active); with KM12 colon, 17.9%.
For the compound `COC(=O)C(Sc1ccc(Cl)cc1)C1SC(=S)N(Cc2ccccc2)C1=O` (stereo not given), the growth in the test with SR leukemia was 50.8%; in the test on RPMI-8226 leukemia it was 84.6%; with OVCAR-8 ovarian, 101%; in the test on OVCAR-5 ovarian, 118%; in the test on SK-OV-3 ovarian, 108%; in the test with OVCAR-3 ovarian it was 105%. The growth in the test on HS 578T breast is 106%; in the test on NCI/ADR-RES ovarian, 102%; in the test with T-47D breast, 81.7%; in the test on BT-549 breast, 84.1%; in the test with MDA-MB-435 melanoma it was 90.4%; in the test with SW-620 colon, 98.3%. Besides, the growth with MCF7 breast was 77.2%; with HCT-116 colon it was 89.7%; in the test with HCC-2998 colon it was 103%; in the test with KM12 colon it was 99.6%.
In the case of `NC(=S)N/N=C1\CCCC(C(F)(F)F)C1` (stereo not given), the growth was 78.7% with SR leukemia; 71.1% in the test on RPMI-8226 leukemia; 84.5% in the test on OVCAR-8 ovarian; 103% in the test with OVCAR-5 ovarian; 108% in the test on SK-OV-3 ovarian; 13.7% in the test on IGROV1 ovarian. In addition, the growth was 111% in the test with HS 578T breast; 87.7% in the test on NCI/ADR-RES ovarian; 96.3% with BT-549 breast; 105% with MDA-MB-435 melanoma; 98.5% in the test on SW-620 colon; 104% in the test on HCC-2998 colon.
Turning to `Oc1ccc2cc(Br)ccc2c1-c1c(O)ccc2cc(Br)ccc12`, the growth was 30.9% in the test with SR leukemia; 64.9% with RPMI-8226 leukemia; 72.7% in the test with OVCAR-8 ovarian; 94.1% in the test with OVCAR-5 ovarian; 64.7% in the test on SK-OV-3 ovarian; 28% in the test on IGROV1 ovarian. Also, the growth is 65.5% in the test with OVCAR-3 ovarian; 50.2% in the test on HS 578T breast; 56.2% in the test on NCI/ADR-RES ovarian; 57.9% in the test on T-47D breast; 63.1% in the test with MDA-MB-435 melanoma; 48.3% in the test on SW-620 colon. For the same compound, the growth was 37.1% in the test on MCF7 breast, 33.5% with HCT-116 colon and 40% in the test on KM12 colon.
For `O=C(O)C1CCCCN1c1nc(Cl)nc(Cl)n1` (stereo not given), the growth in the test with SR leukemia was 118%; in the test on RPMI-8226 leukemia, 109%; in the test on OVCAR-8 ovarian, 99.3%; in the test on OVCAR-5 ovarian it was 105%; in the test with SK-OV-3 ovarian, 99.9%; in the test on IGROV1 ovarian it was 106%. Moreover, the growth in the test on OVCAR-3 ovarian was 108%; with HS 578T breast, 103%; in the test with NCI/ADR-RES ovarian, 101%; in the test with T-47D breast it was 99%; in the test on BT-549 breast, 103%; in the test with SW-620 colon, 101%. The growth was 100% in the test on MCF7 breast, 111% with HCT-116 colon, 101% with HCC-2998 colon and 111% in the test with KM12 colon.
For the compound `CN(C)CCOC(=O)Nc1ccccc1Cl`, the growth in the test on SR leukemia is 104%; in the test on RPMI-8226 leukemia, 93.1%; in the test on OVCAR-8 ovarian, 109%; with OVCAR-5 ovarian it was 121%; with SK-OV-3 ovarian, 115%; with IGROV1 ovarian it was 106%. Moreover, the growth is 121% with OVCAR-3 ovarian; 115% with HS 578T breast; 112% in the test with T-47D breast; 99.3% in the test on BT-549 breast; 105% in the test on MDA-MB-435 melanoma; 109% in the test on SW-620 colon. The growth in the test on MCF7 breast was 103%; in the test on HCT-116 colon it was 103%; in the test on HCC-2998 colon, 111%; in the test on KM12 colon it was 112%.
`CC(C)(C)NCCC(O)c1cc2c(Cl)cc(Cl)cc2c2cc(C(F)(F)F)ccc12` (stereo not given): the growth with SR leukemia is -77.5% (active); in the test with RPMI-8226 leukemia, -40% (active); with OVCAR-8 ovarian, -81.1% (active); with OVCAR-5 ovarian, -83.2% (active); with SK-OV-3 ovarian it was 15.6%; in the test on IGROV1 ovarian, -63.2% (active). The growth with OVCAR-3 ovarian was -88.7% (active); in the test on HS 578T breast, -56.9% (active); in the test on NCI/ADR-RES ovarian, -80% (active); in the test on T-47D breast it was -78.3% (active); with BT-549 breast, 69.6%; in the test on MDA-MB-435 melanoma, -74.4% (active). The growth with SW-620 colon was -73.3% (active); in the test with MCF7 breast, -81.3% (active); with HCT-116 colon, -80.3% (active); in the test on KM12 colon, -90.9% (active).
Turning to `COC(=O)c1cc(=O)nc(N/N=C/c2ccco2)s1`, the growth with SR leukemia was 87%; in the test with RPMI-8226 leukemia, 96%; in the test on OVCAR-8 ovarian, 107%; in the test on OVCAR-5 ovarian, 108%; in the test on SK-OV-3 ovarian it was 117%; in the test with IGROV1 ovarian it was 93.4%. Also, the growth in the test with OVCAR-3 ovarian was 106%; in the test with HS 578T breast, 106%; with T-47D breast, 87.8%; with BT-549 breast it was 109%; in the test on MDA-MB-435 melanoma it was 114%; with SW-620 colon it was 108%. Further, the growth with MCF7 breast was 39.5%; with HCT-116 colon it was 93.8%; in the test on HCC-2998 colon it was 102%; in the test on KM12 colon, 101%.
Consider `O=C(NNC(=O)N1c2ccccc2C=Cc2ccccc21)c1ccccc1`, for which the growth with SR leukemia was 96.6%; in the test with RPMI-8226 leukemia, 104%; in the test with OVCAR-8 ovarian, 105%; with OVCAR-5 ovarian, 103%; with SK-OV-3 ovarian it was 112%; in the test with IGROV1 ovarian it was 110%. The growth is 113% in the test with OVCAR-3 ovarian; 109% in the test on HS 578T breast; 99.8% in the test with NCI/ADR-RES ovarian; 102% with T-47D breast; 103% with MDA-MB-435 melanoma; 107% in the test with SW-620 colon. In addition, the growth is 95.6% in the test with MCF7 breast, 103% in the test on HCT-116 colon, 114% with HCC-2998 colon and 105% with KM12 colon.
For the compound `Cc1ccc(S(=O)(=O)NCCNc2nccc(-c3c(-c4cccc(N)c4)nc4sccn34)n2)cc1`, the growth in the test on SR leukemia was 95.9%; in the test with RPMI-8226 leukemia, 74.7%; with OVCAR-8 ovarian, 91.4%; in the test on OVCAR-5 ovarian, 123%; in the test with SK-OV-3 ovarian, 103%; with IGROV1 ovarian, 86.6%. The growth in the test on OVCAR-3 ovarian is 87.4%; with HS 578T breast, 99.5%; in the test with T-47D breast, 51.7%; with BT-549 breast, 87.5%; in the test on MDA-MB-435 melanoma, 93.5%; with SW-620 colon, 123%. Moreover, the growth with MCF7 breast was 83.4%; in the test with HCT-116 colon it was 99.2%; in the test with HCC-2998 colon, 132%; in the test on KM12 colon, 92.2%.

The record behind these values is PubChem BioAssay (NCI).
